# Laboratory results reported in PubChem BioAssay (NCATS).
# Results filed as inconclusive are left out. Where a call stands in place of a potency, no number is given. The source made the active and inactive calls. The call rests on the fitted dose curve; in most records, active means well fitted cell-killing curve with a large enough effect; inconclusive means small, poorly fitted or top-dose-only effect, or effect the other way; inactive means flat fitted curve, though single readings scatter.
# Tested on: Hek293T
# Assay: Primary qHTS to identify gynecologic anti-cancer compounds using libraries of approved drugs and bioactive compounds (AID 1345084); further: nearly all actives have a fitted effect of over 55% in size
# Details: Gynecologic cancer cell panel viability, ATPlite luminescence, 48 h, control line for the selectivity index; series mostly up to 57.5 µM
# In short: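 Cytotoxicity screen measuring ATP content by luciferase luminescence. Each compound is applied at five concentrations for 48 h at 37 C with 5% CO2.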
# Potency means the concentration at half of the fitted maximal effect.
Compound,Potency,"activity change, negative = cytotoxicity"
CCC(COC)n1nnc2c(Nc3ccc(OC)cc3C)nc(C)cc21 (stereo not drawn),inactive,
NC1CCC(Nc2cc(-c3cccc(NCc4cccc(F)c4)n3)c(Cl)cn2)CC1 (stereo not drawn),1000 nM (active),
C/C=C/C1=CC2=C(CO1)C(=O)C(C)(O)C(OC(=O)c1c(C)cc(OC)cc1O)C2 (stereo not drawn),inactive,
COc1c2c(c(C)c3c1C(=O)OC3)OC1(C)CC(O)C34OC(OC)(CC(OC(C)=O)C3(C)C1C2)OC4(C)C (stereo not drawn),inactive,
C/C=C/c1ccc2c(c1)[C@@H](C)[C@H](c1ccc(O)cc1)O2,inactive,
CC(C)S(=O)(=O)N[C@H]1CCOC[C@@H]1c1ccc(-c2ccc(C#N)s2)cc1,inactive,
COc1ccc([C@H]2CNC(=O)C2)cc1OC1CCCC1,inactive,
N=c1nc2n(cc1F)C1OC(CO)C(O)C1O2 (stereo not drawn),inactive,
CC(C)CCC(=O)CC1c2ccccc2C(=O)N1c1ccc2ccc(Cl)nc2n1 (stereo not drawn),inactive,
CC1(C)CC[C@]2(C(=O)O[C@@H]3O[C@H](CO)[C@@H](O)[C@H](O)[C@H]3O)CC[C@]3(C)C(=CCC4[C@@]5(C)CC[C@H](O[C@@H]6O[C@H](C(=O)O)[C@@H](O)[C@H](O)[C@H]6O)C(C)(C)C5CC[C@]43C)C2C1 (stereo partly drawn),,5.45% [at 11.6 µM] (inactive)
C=C1C[C@]23C[C@H]1CC[C@H]2[C@@]12CC[C@H](O)[C@@](C)(C(=O)O1)[C@H]2[C@@H]3C(=O)O,inactive,
CC(O)(CC(=O)O)CC(=O)OCc1ccc(O[C@@H]2O[C@H](CO)[C@@H](O)[C@H](O)[C@H]2O)cc1 (stereo partly drawn),inactive,
C[C@@H]1CC[C@]2(C(=O)OC3OC(CO)C(O)C(O)C3O)CC[C@]3(C)C(=CCC4[C@@]5(C)CC[C@H](O)[C@](C)(C(=O)O)C5CC[C@]43C)C2[C@]1(C)O (stereo partly drawn),inactive,
